# Reference: PubChem BioAssay AID1745845 (National Center for Advancing Translational Sciences (NCATS), 2022)
# Values joined by “and” are separate entries in the source; they are usually repeats but may differ in a detail not shown here. Equal entries are not always repeated. Screen size: about 360,000 compounds; about 2,600 (0.72%) were called active. Another 5% or so got no clear call; they are omitted. Calls follow the shape of the dose curve; as a rule, active = well fitted inhibition curve with a large enough effect; inconclusive = small, poorly fitted or top-dose-only effect; inactive = no such curve, though single readings can be large or run the other way. Shown is part of a subset that was picked to be rich in actives. Entries that show only a call come without a potency.
# Test: Primary qHTS for Inhibitors of ATXN expression; also: nearly all actives have a fitted effect of over 55% in size
# Conditions: HEK-293 ATXN2-luciferase reporter, luminescence, 24 h; series mostly up to 57 µM
# How it was run: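 ATXN2-luciferase reporter cells (luciferase flanked by upstream and downstream ATXN2 gene portions) were treated 24 h at 37 °C with compounds at up to 57 uM. SteadyGlo luminescence gave expression; GF-AFC fluorescence gave viability.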
# Potency is read from the fitted curve at half-maximal effect.
Compound,Potency,"activity change, negative = inhibition"
CCOC(=O)c1ccc(NC(=O)CC2C(=O)N(c3ccccc3)C(=O)N2Cc2cccs2)cc1 (configuration not stated),inactive,–
CC(C)Sc1oc(-c2cccs2)nc1S(=O)(=O)c1ccc(Cl)cc1,inactive,–
CC(C)(O)C(=O)NN(C(=O)c1ccccc1)c1cccc(Br)c1,inactive,–
CCCn1ccc2c(OCC(=O)NCc3ccc(F)cc3)cccc2c1=O,inactive,–
CC=CC[C@@H](C)C(=O)[C@H]1C(=O)N[C@@H](C(C)C)C(=O)N(C)CC(=O)N(C)[C@@H](CC(C)C)C(=O)N[C@@H](C(C)C)C(=O)N(C)[C@@H](CC(C)C)C(=O)N[C@@H](C)C(=O)N[C@H](C)C(=O)N(C)[C@@H](CC(C)C)C(=O)N(C)[C@@H](CC(C)C)C(=O)N(C)[C@@H](C(C)C)C(=O)N1C,inactive,–
NC(=O)C1(Nc2ccccc2Cl)CCCC1,inactive,–
CCc1ccc(NC(=O)c2sc3nc4c(cc3c2N)CN(CC)CC4)cc1,inactive,–
Cc1cc([N+](=O)[O-])ccc1NCc1cccc([N+](=O)[O-])c1,inactive,–
CC(C)C[C@H]1CNC(=S)N1C[C@H]1CCCN1C[C@H](Cc1ccc(O)cc1)N1C[C@H](Cc2ccc(O)cc2)N(CC2CCCCC2)C1=S,28.2 µM (active),–
Cc1c(Cl)c([N+](=O)[O-])nn1Cc1ccc(C(=O)N/N=C\c2cc(Cl)ccc2O)o1,2.82 µM (active),–
Cc1oc2ccc(O)c(CN3CCOCC3)c2c1C(=O)Nc1cccc(Cl)c1C,inactive,–
COc1ccc(-c2nnc(SCC(=O)Nc3ccccc3C)o2)cc1OC,inactive,–
Cc1ccc(C)c(N2CCN(C(=O)CN3C(=O)COc4ccc(S(=O)(=O)N5CCCCCC5)cc43)CC2)c1,inactive,–
CCc1nc2ccc(C(=O)N(C)CCN(C)C)cn2c1N(CC)CCOC,inactive,–
O=C(NCc1ccccc1)C1CCN(S(=O)(=O)c2ccc3[nH]c(=O)ccc3c2)CC1,inactive,–
CCCCCCCCn1c2c(c(=N)c3c1CCC3)CCCC2,0.891 µM (active),–
COc1cc(Nc2ncc(F)c(Nc3ccc4c(n3)NC(=O)C(C)(C)O4)n2)cc(OC)c1OC,inactive,–
O=C(NC1CCCC1)C1c2ccccc2OCC(=O)N1CC(F)(F)F (configuration not stated),inactive,–
Cc1oc2ccc(O)c(CN3CCCCC3)c2c1C(=O)Nc1cccc(C(F)(F)F)c1,28.2 µM (active),–
COc1ccc(/C=C2\SC(=O)N(CCC(=O)NC3CCS(=O)(=O)C3)C2=O)cc1 (configuration not stated),inactive,–
C=C1CCC2[C@](C)(CO)C(O)CC[C@]2(C)C1CC=C1C(=O)OCC1O (some centres not stated),inactive,–
C=CCn1c(C)cc(C2=NNC(=NCC)SC2)c1C,0.447 µM (active),–

Compound,Potency,"activity change, negative = inhibition"
CC1=NNC(=O)C1CCC(=O)N/N=C(\C)c1ccc(Cl)cc1 (configuration not stated),inactive,–
CCC(CC)C(=O)N1CCc2cc(OC)c(OC)cc2C1COc1ccc(F)cc1 (configuration not stated),inactive,–
COc1cccc(N2CCN(S(=O)(=O)c3ccc4c(c3)CCCN4C(C)=O)CC2)c1,inactive,–
CSc1nc(-c2ccccc2Cl)nc2c1Cc1c(CO)cnc(C)c1O2,inactive,–
COc1ccccc1NC(=O)CC(NCCN(C)C)C(=O)O (configuration not stated),inactive,–
CCOc1cc(C=C2C(=O)N(c3ccccc3)N=C2C)cc(Cl)c1OCC(=O)OC,inactive,–
O=C(c1cccc(Cl)c1)N1CCN(CCc2ccncc2)CC1,inactive,–
COC(=O)[C@@]1(Sc2ccc(C)cc2)CC(=O)N(c2cccc(SC)c2)[C@@H]1c1ccccc1,inactive,–
COc1ccc(Cl)cc1N(CC(=O)N/N=C/c1ccc(OCC(N)=O)cc1)S(C)(=O)=O,inactive,–
COc1cccc(CNC(=O)C2CCC(CNS(=O)(=O)c3cccs3)CC2)c1 (configuration not stated),inactive,–
Cc1ccc(NC(=O)c2cccc(S(=O)(=O)N3CCCc4ccccc43)c2)nc1,inactive,–
CC1CC(C)(C)n2c(O)c(N=NC(N)=S)c3cccc1c32 (configuration not stated),28.2 µM (active),–
Cc1ccc(CNC(=O)CCc2c(C)nc3nc(CNC(=O)OC(C)(C)C)nn3c2C)cc1,inactive,–
Cc1cc(C)cc(NS(=O)(=O)c2cc3c(cc2C)NC(=O)CO3)c1,inactive,–
COc1ccc(C(CCNCc2ccccc2F)c2ccc(F)cc2)cc1 (configuration not stated),inactive,–
CSCCC(c1nnnn1Cc1ccccc1)N1CCN(C/C=C/c2ccccc2)CC1 (configuration not stated),inactive,–
CCC(=O)Nc1nnc(S(=O)(=O)N2CCCc3ccccc32)s1,inactive,–
CCOC(=O)C1CCN(c2csc3ccc(C)cc3c2=O)CC1,inactive,–
NC(=O)C1CCN(C(=O)c2cccc(NC(=O)c3nsc4ccccc34)c2)CC1,inactive,–
O=[N+]([O-])c1c(NCCO)cc(Sc2nc3ccccc3s2)c2nonc12,14.1 µM (active),–
C=CCn1c(C)cc(C(=O)CN2C(=O)c3ccccc3C2=O)c1C,7.08 µM (active),–
Cc1nnc(N2CCCC(C(=O)NCCN(C)C)C2)c2nn(-c3ccccc3)c(C)c12 (configuration not stated),inactive,–

Compound,Potency,"activity change, negative = inhibition"
CN(C)C(=O)c1cccc(-c2cnc3c(NC=O)cc(-c4ccc(F)cc4)cn23)c1,25.1 µM (active),–
Cc1ccc(C)c(N2CCN(C(=O)CCCCCn3c(=S)[nH]c4ccc(N5CCOCC5)cc4c3=O)CC2)c1,2.82 µM (active),–
CO/N=C(/C(=O)N[C@@H]1C(=O)N2C(C(=O)O)=C(Cn3nnc(C)n3)CS[C@H]12)c1csc(N)n1,inactive,–
CN(C)c1ccc(NC(=O)CSc2nc(-c3ccco3)cc(C(F)(F)F)n2)cc1,inactive,–
CN(Cc1ccccc1)c1ncnc2onc(-c3ccc(F)cc3)c12,inactive,–
CCS(=O)(=O)N1CCc2cc(C(=O)NCc3ccc(OC)cc3)ccc21,inactive,–
CCN(CC)c1ccc(C2C(C(N)=O)=C(C)Nc3nc(SCc4ccccc4)nn32)cc1 (configuration not stated),inactive,–
CCn1c(/C=C/c2ccc([N+](=O)[O-])o2)nc2ccccc2c1=O,8.91 µM (active),–
COc1cc(/C=C/C(N)=O)cc(OC)c1OC,inactive,–
CC(C)CC(=O)NCC(c1ccc2c(c1)OCO2)N1CCN(c2ccc(F)cc2)CC1 (configuration not stated),inactive,–
COc1ccc(NC(=O)Cn2c(=O)cc(C)c3c(C)nn(-c4cccc(Cl)c4C)c32)cc1OC,inactive,–
CC(C)(C)c1cc(C(=O)NN)n(Cc2ccc(Cl)cc2Cl)n1,12.6 µM (active),–
CCNC(=O)c1cc2n(n1)CCCN(Cc1ccc(C)cc1)C2=O,inactive,–
CN(C)C(=O)c1cccc(-c2cnc3sc(NCc4ccc5c(c4)OCO5)nn23)c1,inactive,–
O=C(CC(NCc1cccnc1)C(=O)O)Nc1ccc(O)cc1 (configuration not stated),inactive,–
Cc1nnc(N2CCC(C(=O)Nc3ccc(F)cc3)CC2)c2nn(-c3ccc(Cl)cc3)c(C)c12,25.1 µM (active),–
O=C(NCCCn1ccnc1)c1ccccc1F,inactive,–
c1cncc(CN2CCC(n3ncc4c(N5CCOCC5)nc(-c5ccc6[nH]ccc6c5)nc43)CC2)c1,21.7 µM (active),–
Cc1ccccc1-n1c(=O)c2ccccc2n(Cc2ccc(F)cc2)c1=O,inactive,–
COc1ccccc1-n1nnnc1S(=O)(=O)Cc1ccc(Cl)cc1,14.1 µM (active),–
CC(=O)Nc1cccc(-c2ccnc3c2CC(C)(C(=O)NCc2ccco2)O3)c1 (configuration not stated),inactive,–
CCc1nc2c(OCc3ccc(C(=O)OC)cc3)cccn2c1N(C)C(=O)C(C)C,inactive,–

Compound,Potency,"activity change, negative = inhibition"
CC1(C(=O)NCc2ccco2)Cc2c(-c3ccc4c(c3)OCO4)ccnc2O1 (configuration not stated),inactive,–
Cc1cc(C)cc(NC(=O)Cn2c(=O)c3ccccc3n3nncc23)c1,inactive,–
CSc1ncnc2c1ncn2CCCNCC1CCCCC1,inactive,–
CC=CCC=CCCC(=O)[C@H]1O[C@@H]1C(N)=O,inactive,–
CC(C)(C)c1ccc(S(=O)(=O)Nc2ccc(O)c(Sc3nc4ccccc4s3)c2)cc1,inactive,–
COc1cccc(-c2nc(S(=O)(=O)c3ccc(C)cc3)c(NCc3ccccc3)o2)c1,inactive,–
CC(=O)N1CCCc2cc(S(=O)(=O)N3CCCC(C(=O)N4CCN(c5cccc(Cl)c5)CC4)C3)ccc21 (configuration not stated),28.2 µM (active),–
COc1cccc(CNC(=O)c2cc(=O)[nH]c3ccc(S(=O)(=O)N4CCCCC4)cc23)c1,inactive,–
COc1cccc(NC(=O)C2CCN(c3cc(C)nc4c(-c5ccc(Cl)cc5)c(C)nn34)CC2)c1,inactive,–
CSc1nc(-c2ccc(F)cc2)nc2c1Cc1c(CO)cnc(C)c1O2,inactive,–
Cc1ccc2[nH]c(=O)c(CN(CC3COCCO3)C(=O)Nc3ccccc3C)cc2c1 (configuration not stated),inactive,–
COC(CCN(C)C)(c1ccccc1)c1ccccc1,inactive,–
CN(C)CCCN(C(=O)c1ccc(S(=O)(=O)N2CCCCCC2)cc1)c1nc2ccc(Br)cc2s1,31.6 µM (active),–
CC(=O)Nc1ccc(S(=O)(=O)N(C)c2nc3ccccc3nc2Cl)cc1,inactive,–
NCC[C@H](O)C(=O)N[C@@H]1C[C@H](N)[C@@H](O[C@H]2O[C@H](CN)[C@@H](O)[C@H](O)[C@@H]2O)[C@H](O)[C@@H]1O[C@H]1O[C@H](CO)[C@@H](O)[C@H](N)[C@@H]1O,–,0.946% [at 0.709 µM] (inactive)
CCc1nc2c(OCc3cccc(OC)c3)cccn2c1N(C)C(=O)C(C)C,inactive,–
COc1ccccc1CNC(=O)C(=O)NCC(c1cccs1)S(=O)(=O)c1cccs1 (configuration not stated),inactive,–
O=C(NNc1c2ccccc2nc2ccccc12)c1cc2ccccc2cc1O,inactive,–
COc1ccc(-c2cc(NC=O)c3ncc(-c4ccccc4)n3c2)cc1OC,inactive,–
CCN(CC)CCNC(=O)c1cc(S(C)(=O)=O)ccc1OC,inactive,–
Cc1nc2ccccc2nc(C)c1=NOCc1ccc(Cl)cc1Cl,inactive,–
COc1ccc(Cc2nnc(N/N=C/c3ccccc3O)[nH]c2=O)cc1OC,3.55 µM (active),–

Compound,Potency,"activity change, negative = inhibition"
CC[C@]12C=CCN3CC[C@@]4(c5cc([C@@]6(C(=O)OC)C[C@H]7C[C@@H](C(C)(F)F)CN(Cc8c6[nH]c6ccccc86)C7)c(OC)cc5N(C)[C@H]4[C@@](O)(C(=O)OC)[C@H]1OC(C)=O)[C@@H]32,inactive,–
Cc1nnc(N/N=C/c2ccccn2)[nH]c1=O,2 µM (active),–
CCOC(=O)C(NC(C)=O)C(=O)Nc1ccc(OC)cc1 (configuration not stated),–,-27.3% [at 11.3 µM] (inactive)
CCOC(=O)c1ccc(NC(=O)CCn2cnnn2)cc1,inactive,–
COc1cccc(NC(=O)Cn2c(=O)cc(C)c3c(C)nn(-c4cccc(F)c4)c32)c1,inactive,–
O=C(Nc1ccc2oc(-c3ccc(O)c(Br)c3)nc2c1)c1cc2ccccc2o1,inactive,–
Cc1cccc(C(=O)NCCc2nc3ccccc3n2Cc2ccccc2Cl)c1,inactive,–
O=[N+]([O-])c1ccccc1/C=C/CN1CCC(O)CC1,inactive,–
CC(C)(C)OC(=O)N1CCC(c2c(C(=O)Nc3ccc4c(c3)OCO4)cnn2-c2ccccc2)CC1,inactive,–
CCOc1ccc(NC(=O)Cn2c(C)ccc(C#N)c2=O)cc1,inactive,–
COc1ccc(C2CC(c3ccccc3)=NN2C(=O)c2ccc(Cl)c([N+](=O)[O-])c2)cc1 (configuration not stated),28.2 µM (active),–
Cc1cccc(NC(=O)CSc2nc3c(oc4ccccc43)c(=O)n2-c2ccc(F)cc2)c1,inactive,–
CC[C@H]1CN2CCc3cc(OC)c(OC)cc3[C@@H]2C[C@@H]1C[C@H]1NCCc2cc(OC)c(OC)cc21,1.41 µM (active) and 112 nM (active),–
COc1ccc(-c2nc3ccccc3o2)cc1NC(=O)c1cc([N+](=O)[O-])ccc1N1CCOCC1,inactive,–
CO[C@H]1C[C@@H]2CC[C@@H](C)[C@@](O)(O2)C(=O)C(=O)N2CCCC[C@@H]2C(=O)O[C@H]([C@@H](C)C[C@@H]2CC[C@H](O)[C@H](OC)C2)CC(=O)[C@H](C)C=C(C)[C@@H](O)[C@@H](OC)C(=O)[C@H](C)C[C@H](C)C=CC=CC=C1C,inactive,–
COc1ccc(C2CC(c3ccc([N+](=O)[O-])cc3)=NN2C(C)=O)cc1 (configuration not stated),inactive,–
CC(=O)N(CN1C(=O)C2CC=CCC2C1=O)c1cccc(Cl)c1 (configuration not stated),inactive,–
O=C(NCCc1ccccc1)C(=O)NCC(c1ccco1)S(=O)(=O)c1ccccc1 (configuration not stated),inactive,–
O=[N+]([O-])c1ccc(C=Nc2ccc(Cl)cc2Cl)s1,12.6 µM (active),–
